According to PubChem BioAssay AID1987 (The Scripps Research Institute Molecular Screening Center, 2009):
The whole screen tested about 320,000 compounds, of which about 560 (0.17%) were called active. This is one part of a sample in which actives are shown more often than they occur. Unmarked numbers belong to inactive results.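 Rule for the calls: active = inhibition above the campaign's mean inhibition across all tested compounds plus 3 SD (cut at about 9.5% in these data); inactive = the rest.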

target: Serine/threonine-protein phosphatase 5 (Homo sapiens) (UniProt P53041); test: PP5 phosphatase inhibitors, primary screen, biochemical, fluorescence (AID 1987); settings: purified PP5c, OMFP substrate fluorescence; at 6.7 µM; stronger effect = higher value;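 note: 0% = DMSO only and 100% = 100 µM cantharidin control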
Sequence (P53041 whole entry, looked up): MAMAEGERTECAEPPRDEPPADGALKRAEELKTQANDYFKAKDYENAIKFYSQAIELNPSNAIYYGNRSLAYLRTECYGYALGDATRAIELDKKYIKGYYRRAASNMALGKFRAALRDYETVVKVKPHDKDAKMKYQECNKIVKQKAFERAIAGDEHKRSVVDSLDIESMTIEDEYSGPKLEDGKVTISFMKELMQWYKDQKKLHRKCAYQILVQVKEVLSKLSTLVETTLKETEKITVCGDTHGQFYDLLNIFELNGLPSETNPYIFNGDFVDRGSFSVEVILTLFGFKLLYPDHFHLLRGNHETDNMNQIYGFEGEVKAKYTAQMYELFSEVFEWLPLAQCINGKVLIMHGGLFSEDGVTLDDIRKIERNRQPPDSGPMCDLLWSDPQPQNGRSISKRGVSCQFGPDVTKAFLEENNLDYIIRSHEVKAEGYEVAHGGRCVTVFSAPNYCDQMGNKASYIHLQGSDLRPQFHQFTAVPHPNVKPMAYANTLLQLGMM

Question: `O=C(O)c1ccccc1NC(=O)C1C2CCC(O2)C1C(=O)O` (stereo not given) was tested. Which inhibition did it give?
Answer: 41.3% (active)

Question: With `Cc1cc(C)cc(NC(=S)NC2CC3CCCC(C2)N3Cc2cccs2)c1` (stereo not given) as the compound, how does the inhibition read?
Answer: 4.69%

Question: `C[N+]12CN3CN(CN(C3)C1)C2` was tested. Which inhibition did it give?
Answer: -1.24%

Question: With `CC(c1ccccc1)(c1ccccc1)c1ccncc1` as the compound, how does the inhibition read?
Answer: -0.19%

Question: How did the inhibition turn out when `CCOP(=O)(OCC)C(NC(=O)NC)C(N)=O` (stereo not given) was run?
Answer: -0.58%
